Test [1] has as its target Protein kinase C alpha type (Homo sapiens) (UniProt P17252). As to conditions: at 10 µM.
Test [2] has as its target Protein kinase C beta type (Homo sapiens) (UniProt P05771). Conditions: at 1 µM.
For test [3] the target is unchanged. Conditions: at 10 µM.
Test [4] has as its target Protein kinase C delta type (Homo sapiens) (UniProt Q05655). As to conditions: at 1 µM.
The target is the same in test [5]. As to conditions: at 10 µM.
Test [6] addresses T1, Protein kinase C epsilon type (Homo sapiens) (UniProt Q02156).
T1 sequence (whole entry): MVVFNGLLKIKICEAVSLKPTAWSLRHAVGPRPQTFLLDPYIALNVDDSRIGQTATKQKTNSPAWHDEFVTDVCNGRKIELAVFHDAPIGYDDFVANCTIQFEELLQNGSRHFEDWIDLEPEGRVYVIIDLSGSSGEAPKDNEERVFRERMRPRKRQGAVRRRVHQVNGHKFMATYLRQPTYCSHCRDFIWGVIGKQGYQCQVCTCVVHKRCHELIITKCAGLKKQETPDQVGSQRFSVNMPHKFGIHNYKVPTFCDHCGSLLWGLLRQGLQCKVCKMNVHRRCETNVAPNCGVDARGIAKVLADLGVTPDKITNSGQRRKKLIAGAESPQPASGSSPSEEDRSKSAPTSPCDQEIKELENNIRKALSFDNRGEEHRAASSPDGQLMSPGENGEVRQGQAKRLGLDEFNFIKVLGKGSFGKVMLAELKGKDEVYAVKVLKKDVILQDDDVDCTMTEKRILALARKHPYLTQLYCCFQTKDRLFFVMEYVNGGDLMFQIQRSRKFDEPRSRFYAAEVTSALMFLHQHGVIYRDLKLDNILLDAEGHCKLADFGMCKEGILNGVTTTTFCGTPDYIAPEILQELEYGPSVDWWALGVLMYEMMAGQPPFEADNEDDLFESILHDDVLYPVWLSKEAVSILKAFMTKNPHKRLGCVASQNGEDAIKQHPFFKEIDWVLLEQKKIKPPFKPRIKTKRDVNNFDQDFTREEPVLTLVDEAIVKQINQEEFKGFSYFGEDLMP
As to conditions: at 1 µM.

In test [7] the target is Protein kinase C alpha type (Homo sapiens) (UniProt P17252). As to conditions: at 1 µM.
Test [8] has as its target Protein kinase C beta type (Homo sapiens) (UniProt P05771). As to conditions: at 1 µM. The source holds these as a separate data set.
Test [9] shares this target. As to conditions: at 10 µM. This is another data set of the same source.
Test [10] concerns the target Protein kinase C gamma type (Homo sapiens) (UniProt P05129). Conditions: at 1 µM.
Test [11] has the same target. As to conditions: at 10 µM.
Test [12] concerns the target T1, Protein kinase C epsilon type (Homo sapiens). As to conditions: at 10 µM.

Drawing on ChEMBL document CHEMBL2218924, “A broad activity screen in support of a chemogenomic map for kinase signalling research and drug discovery” (Biochem J, 2013), this text covers residual activity for 19 compounds.

Chain of Protein kinase C delta type (Homo sapiens) (Q05655 whole entry, looked up): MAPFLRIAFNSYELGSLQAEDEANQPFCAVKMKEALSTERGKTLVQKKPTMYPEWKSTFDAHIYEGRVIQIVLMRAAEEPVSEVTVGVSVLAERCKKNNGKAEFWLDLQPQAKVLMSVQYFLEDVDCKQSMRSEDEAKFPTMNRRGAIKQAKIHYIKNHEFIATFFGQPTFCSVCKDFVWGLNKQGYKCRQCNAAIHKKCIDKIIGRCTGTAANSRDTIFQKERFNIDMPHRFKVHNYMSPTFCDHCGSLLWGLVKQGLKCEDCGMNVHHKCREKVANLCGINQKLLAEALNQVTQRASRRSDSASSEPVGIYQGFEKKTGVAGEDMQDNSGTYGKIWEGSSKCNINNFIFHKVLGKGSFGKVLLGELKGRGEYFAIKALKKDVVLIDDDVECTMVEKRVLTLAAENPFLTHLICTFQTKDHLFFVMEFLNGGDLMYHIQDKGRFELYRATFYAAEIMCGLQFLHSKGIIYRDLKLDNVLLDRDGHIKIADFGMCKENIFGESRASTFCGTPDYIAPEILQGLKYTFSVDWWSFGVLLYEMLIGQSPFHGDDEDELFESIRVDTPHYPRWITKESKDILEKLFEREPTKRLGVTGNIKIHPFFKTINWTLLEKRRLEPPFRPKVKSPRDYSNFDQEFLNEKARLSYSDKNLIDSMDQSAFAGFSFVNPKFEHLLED
Chain of Protein kinase C beta type (Homo sapiens) (P05771 2-671 limits assumed): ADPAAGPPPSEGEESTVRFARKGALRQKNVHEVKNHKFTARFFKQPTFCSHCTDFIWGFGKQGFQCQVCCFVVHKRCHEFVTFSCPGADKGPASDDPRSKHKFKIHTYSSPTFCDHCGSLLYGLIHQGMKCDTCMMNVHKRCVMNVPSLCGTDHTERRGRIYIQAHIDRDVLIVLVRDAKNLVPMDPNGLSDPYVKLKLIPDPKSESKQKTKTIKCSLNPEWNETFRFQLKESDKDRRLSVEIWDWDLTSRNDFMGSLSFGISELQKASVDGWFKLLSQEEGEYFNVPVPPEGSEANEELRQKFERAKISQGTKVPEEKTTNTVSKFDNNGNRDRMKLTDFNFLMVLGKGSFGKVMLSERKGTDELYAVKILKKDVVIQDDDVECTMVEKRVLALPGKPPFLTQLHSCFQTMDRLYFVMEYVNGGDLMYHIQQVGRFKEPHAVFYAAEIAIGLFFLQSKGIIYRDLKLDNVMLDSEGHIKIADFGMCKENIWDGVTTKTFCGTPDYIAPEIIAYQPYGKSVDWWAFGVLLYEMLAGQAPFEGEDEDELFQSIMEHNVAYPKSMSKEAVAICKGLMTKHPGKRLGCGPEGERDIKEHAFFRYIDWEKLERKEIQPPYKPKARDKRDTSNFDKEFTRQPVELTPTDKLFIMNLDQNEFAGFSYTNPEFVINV

In the case of `COc1cc2ncnc(Nc3ccc(NC(=O)c4ccccc4)cc3)c2cc1OC`, the residual activity (usually the signal under treatment as a percentage of the control signal) in [1] was found to be 107%; in test [2], 100%; in [3], 94%; in [4], 107%; in test [5], 102%; in test [6], 93%.

`N#CCCc1ccc2c(c1)-c1[nH]c3ccc([N+](=O)[O-])cc3c1CC(=O)N2`: the results for the residual activity in [4] and in test [5] were 68% and 57%, respectively.

For the compound `O=C1NC(=O)/C(=C\c2ccc3nccnc3c2)S1`, the residual activity in [7] worked out at 108%; in test [1] it was 88%; in test [8], 124%; in test [9] it was 121%; in test [2], 101%; in test [3], 100%. In addition, the residual activity worked out at 109% in test [10]; 83% in test [11]; 99% in test [4]; 81% in test [5]; 105% in test [6]; 95% in test [12].

In the case of `Cn1cnc2cc3c(Nc4cccc(Br)c4)ncnc3cc21`, the residual activity in test [7] was determined as 101%; in test [1], 98%; in test [8], 109%; in test [9], 85%; in test [2], 100%; in [3], 95%. In addition, the residual activity in test [10] is 103%; in test [11], 99%; in test [4], 97%; in [5], 100%; in [6], 86%; in [12], 95%.

With `N#Cc1cnc2cnc(NCc3cccnc3)cc2c1Nc1ccc(F)c(Cl)c1`, the residual activity in test [7] was 98%; in test [1] it was 55%; in test [8] it was 18%; in test [9], 18%; in test [4], 61%; in [5], 24%. Also, the residual activity in test [6] was determined as 81%; in [12], 42%.

Take `Cc1ccc(S(=O)(=O)/C=C/C#N)cc1`: the residual activity in [7] worked out at 88%; in [1], 93%; in test [8], 98%; in [9] it was 102%; in [2], 104%; in [10] it was 99%. Besides, the residual activity in [11] was determined as 87%; in test [4] it was 101%; in test [5], 105%; in [6], 101%; in [12] it was 92%.

Take `Cc1cncc2cccc(S(=O)(=O)N3CCCN(C(=O)CN)C[C@H]3C)c12`: the residual activity turned out to be 99% in test [7]; 85% in test [1]; 82% in [8]; 31% in test [9]; 95% in [2]; 51% in [3]. For the same compound, the residual activity in [4] turned out to be 7%; in test [5], 3%; in test [6], 58%; in [12], 23%.

For the compound `C[C@@H](N)[C@H]1CC[C@H](C(=O)Nc2ccncc2)CC1`, the residual activity in test [7] was 94%; in test [1] it was 84%; in test [8] it was 101%; in test [9] it was 87%; in test [2] it was 81%; in test [3], 34%. The residual activity in [10] was determined as 97%; in test [11] it was 96%; in test [4] it was 48%; in [5], 12%; in [6], 71%; in [12], 31%.

Regarding `c1ccc(-c2n[nH]cc2-c2ccnc3ccccc23)nc1`, the residual activity in test [2] worked out at 101%; in test [3], 94%; in test [4], 94%; in test [5], 92%; in test [6], 74%; in test [12] it was 89%.

As to `O=C1c2ccccc2-[n+]2ccc3c([nH]c4ccccc43)c21`, the residual activity was determined as 106% in test [7]; 98% in [1]; 102% in [8]; 97% in test [9]; 93% in test [2]; 88% in test [3]. The residual activity in [10] turned out to be 97%; in test [4] it was 101%; in [5], 104%; in [6], 93%; in [12], 94%.

On to `Nc1n[nH]c2nnc(-c3c(-c4ccccc4)nn4ccccc34)cc12`, for which the residual activity in test [7] stood at 97%; in test [1] it was 91%; in [8] it was 99%; in [9], 96%; in [2] it was 102%; in test [3], 93%. The residual activity was 98% in test [10]; 98% in [11]; 22% in [4]; 4% in [5]; 101% in test [6]; 41% in test [12].

With `Nc1nc(Nc2ccc(S(N)(=O)=O)cc2)nn1C(=S)Nc1c(F)cccc1F`, the residual activity in test [7] was 51%; in test [1] it was 18%; in test [8], 84%; in test [9], 38%; in test [2], 88%; in test [3], 78%. In addition, the residual activity in test [10] stood at 71%; in test [11], 66%; in [4] it was 10%; in test [5], 9%; in test [6], 30%; in test [12], 8%.

In the case of `O=C(Nc1cccc(Nc2nccc(Nc3cccc(C(F)(F)F)c3)n2)c1)C1CC1`, the residual activity in [7] was 95%; in test [1], 66%; in test [8], 110%; in [9], 107%; in test [2], 99%; in test [3], 102%. Further, the residual activity in [10] is 98%; in test [11] it was 90%; in test [4], 100%; in [5], 106%; in [6], 95%; in test [12], 80%.

In the case of `COc1cc2ncc(-c3ccccc3)nc2cc1OC`, the residual activity in test [8] was found to be 131%; in test [9], 124%; in test [2], 97%; in test [3], 96%.

Turning to `COc1ccc(S(=O)(=O)N(CCO)c2ccccc2CN(C)C/C=C/c2ccc(Cl)cc2)cc1`, the residual activity in test [7] stood at 107%; in test [1], 94%; in test [8] it was 106%; in [9], 102%; in [2], 115%; in test [3] it was 96%. The residual activity came to 99% in [10]; 104% in test [11]; 108% in [4]; 106% in [5]; 106% in [6]; 93% in test [12].

Regarding `CO[C@H]1C[C@@H]2CC[C@@H](C)[C@@](O)(O2)C(=O)C(=O)N2CCCC[C@H]2C(=O)O[C@H]([C@H](C)C[C@@H]2CC[C@@H](O)[C@H](OC)C2)CC(=O)[C@H](C)/C=C(\C)[C@@H](O)[C@@H](OC)C(=O)[C@H](C)C[C@H](C)/C=C/C=C/C=C/1C`, the residual activity turned out to be 99% in test [7]; 99% in test [1]; 107% in test [8]; 106% in [9]; 105% in [2]; 103% in [3]. Also, the residual activity in test [10] is 105%; in test [11], 98%; in test [4], 98%; in test [5] it was 99%; in test [6], 81%; in [12], 82%.

With `Cc1nc2cc3nc(-c4cccs4)cnc3cc2n1C`, the residual activity in test [7] came to 111%; in [1] it was 96%; in test [8] it was 107%; in test [9] it was 105%; in test [2], 99%; in test [3] it was 99%. For the same compound, the residual activity in [10] was determined as 110%; in test [11], 104%; in [4] it was 98%; in test [5] it was 106%; in test [6] it was 104%; in test [12], 89%.

In the case of `CCN(CC)C(=O)c1ccc(Nc2nc(OCC3CCCCC3)c3nc[nH]c3n2)cc1`, the residual activity stood at 95% in test [7]; 58% in test [1]; 46% in test [10]; 13% in [11]; 78% in test [4]; 26% in test [5]. Besides, the figures for the residual activity in [6] and in test [12] were 80% and 69%, respectively.

As for `Cn1cc(/C=C2\C(=O)Nc3ccc(S(N)(=O)=O)cc32)c2ccccc21`, the residual activity in test [7] was 108%; in [1] it was 104%; in test [8], 111%; in test [9], 109%; in test [2] it was 103%; in test [3] it was 108%. The residual activity in test [11] turned out to be 79%; in test [4], 101%; in test [5], 99%; in test [6], 90%; in test [12], 100%.
